Source: PubChem BioAssay (NCI)
The panel holds about 83,000 compounds, 20% with a hit somewhere; the sample as a whole holds those more often.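 Growth was measured after 48 h exposure to one concentration of compound in 96-well plates. Values under 10 count as active.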 Active and inactive are the calls of the source.

Tests used:
Assay in all cases: NCI-60 one-dose screen, 48 h (100 = growth as untreated, 0 = no growth, -100 = all killed)
Conditions in all cases: 10 µM unless noted
NCI-H23 lung = test system: NCI-H23 lung
NCI-H226 lung = test system: NCI-H226 lung
NCI-H322M lung = test system: NCI-H322M lung
HOP-62 NSCLC = test system: HOP-62 NSCLC
HOP-92 NSCLC = test system: HOP-92 NSCLC
NCI-H522 lung = test system: NCI-H522 lung
A549/ATCC NSCLC = test system: A549/ATCC NSCLC
786-0 renal = test system: 786-0 renal
COLO 205 colon = test system: COLO 205 colon
DU-145 prostate = test system: DU-145 prostate
K-562 leukemia = test system: K-562 leukemia
MALME-3M melanoma = test system: MALME-3M melanoma
MDA-MB-231 breast = test system: MDA-MB-231 breast
RXF 393 renal = test system: RXF 393 renal
SF-268 CNS = test system: SF-268 CNS
SF-295 CNS = test system: SF-295 CNS
SF-539 CNS = test system: SF-539 CNS
UACC-257 melanoma = test system: UACC-257 melanoma
M14 melanoma = test system: M14 melanoma

Measured: growth

Cc1ccc(Cc2cnc(NC(=O)/C=C/c3cccc(C)c3)s2)cc1
active: COLO 205 colon -4.26% | MDA-MB-231 breast 3.61% | RXF 393 renal -0.16% | SF-295 CNS -13.6% | SF-539 CNS -30.1% | M14 melanoma -12.4%
inactive: NCI-H23 lung 13.3% | NCI-H226 lung 36.8% | NCI-H322M lung 46.1% | HOP-62 NSCLC 18.5% | HOP-92 NSCLC 70.4% | NCI-H522 lung 18.6% | A549/ATCC NSCLC 16.1% | 786-0 renal 17.8% | DU-145 prostate 16.2% | K-562 leukemia 13.7% | MALME-3M melanoma 31.4% | SF-268 CNS 44.7% | UACC-257 melanoma 67.7%

CC(C)(C)CC(C)(C)c1ccc(OCCOCC[N+](C)(C)CC(=O)[O-])cc1
inactive: NCI-H23 lung 108% | NCI-H226 lung 105% | NCI-H322M lung 111% | HOP-62 NSCLC 106% | HOP-92 NSCLC 105% | NCI-H522 lung 103% | A549/ATCC NSCLC 101% | 786-0 renal 106% | COLO 205 colon 105% | DU-145 prostate 114% | K-562 leukemia 105% | MALME-3M melanoma 102% | MDA-MB-231 breast 112% | RXF 393 renal 134% | SF-268 CNS 109% | SF-539 CNS 104% | UACC-257 melanoma 100% | M14 melanoma 104%

COc1cnc2c(c1)C(=O)c1c-2n(CCCNC(C)C)c(=O)c2cc([N+](=O)[O-])ccc12
active: NCI-H23 lung -67.8% | NCI-H226 lung -58.8% | NCI-H322M lung -31.6% | HOP-62 NSCLC -53.2% | HOP-92 NSCLC -80.1% | NCI-H522 lung -56.6% | A549/ATCC NSCLC -65.5% | 786-0 renal -88.2% | COLO 205 colon -74.3% | DU-145 prostate -58.4% | K-562 leukemia -14.4% | MALME-3M melanoma -58.2% | MDA-MB-231 breast -60.5% | RXF 393 renal -80.7% | SF-268 CNS -61.2% | SF-295 CNS -76.2% | SF-539 CNS -63% | UACC-257 melanoma -67% | M14 melanoma -76.8%

Cc1cc2nc3c4cc([N+](=O)[O-])cc([N+](=O)[O-])c4n(CCN(C)C)c3nc2cc1C
inactive: NCI-H23 lung 77.7% | NCI-H226 lung 84.1% | NCI-H322M lung 72.2% | HOP-62 NSCLC 64.7% | HOP-92 NSCLC 80.7% | NCI-H522 lung 70.6% | A549/ATCC NSCLC 73.5% | 786-0 renal 80.4% | COLO 205 colon 71.1% | DU-145 prostate 92.1% | K-562 leukemia 62.3% | MALME-3M melanoma 76.5% | MDA-MB-231 breast 77.2% | RXF 393 renal 58.3% | SF-268 CNS 74.1% | SF-295 CNS 62.9% | SF-539 CNS 76.5% | UACC-257 melanoma 107% | M14 melanoma 80.1%

C[C@@H]1CCCCCCCCC[C@H](O)C(=O)C[C@@H](SC[C@@H](O)C(=O)O)C(=O)O1
inactive: NCI-H23 lung 96.5% | NCI-H226 lung 102% | NCI-H322M lung 116% | HOP-62 NSCLC 97.5% | HOP-92 NSCLC 90.8% | NCI-H522 lung 66.4% | A549/ATCC NSCLC 85.8% | 786-0 renal 85.7% | COLO 205 colon 117% | DU-145 prostate 95.2% | K-562 leukemia 15.5% | MALME-3M melanoma 94.7% | MDA-MB-231 breast 96% | RXF 393 renal 112% | SF-268 CNS 98% | SF-295 CNS 104% | SF-539 CNS 97.8% | UACC-257 melanoma 83.4% | M14 melanoma 87%

Cc1ccc2c(c1)c(-c1nc(-c3c[nH]c4ncccc34)cs1)cn2C
inactive: NCI-H23 lung 71.9% | NCI-H226 lung 88.9% | NCI-H322M lung 73.1% | HOP-62 NSCLC 105% | HOP-92 NSCLC 83.8% | NCI-H522 lung 70.5% | A549/ATCC NSCLC 87.8% | 786-0 renal 83% | COLO 205 colon 112% | DU-145 prostate 115% | K-562 leukemia 81% | MDA-MB-231 breast 75.7% | RXF 393 renal 97.4% | SF-268 CNS 128% | SF-295 CNS 101% | SF-539 CNS 92% | UACC-257 melanoma 115% | M14 melanoma 101%

COc1cc(/C=C/c2cc(/C=C/c3ccc(O)c(OC)c3)n(-c3ccccc3)c(=O)n2)ccc1O
inactive: NCI-H23 lung 78.4% | NCI-H226 lung 80.2% | NCI-H322M lung 86.8% | HOP-62 NSCLC 85.8% | HOP-92 NSCLC 78.8% | NCI-H522 lung 68.2% | A549/ATCC NSCLC 90.6% | 786-0 renal 85.1% | COLO 205 colon 71.3% | DU-145 prostate 86.7% | K-562 leukemia 53.9% | MALME-3M melanoma 90.4% | MDA-MB-231 breast 61.4% | RXF 393 renal 68.3% | SF-268 CNS 72.3% | SF-295 CNS 88% | SF-539 CNS 79.5% | UACC-257 melanoma 88.9% | M14 melanoma 85.7%

CCOc1ccc(NC(=O)c2ccccc2-c2ccccc2C(=O)O)cc1
inactive: NCI-H23 lung 109% | NCI-H226 lung 104% | NCI-H322M lung 106% | HOP-62 NSCLC 106% | HOP-92 NSCLC 106% | NCI-H522 lung 104% | A549/ATCC NSCLC 107% | 786-0 renal 105% | COLO 205 colon 113% | DU-145 prostate 106% | K-562 leukemia 90.2% | MDA-MB-231 breast 107% | RXF 393 renal 114% | SF-268 CNS 105% | SF-295 CNS 115% | SF-539 CNS 117% | UACC-257 melanoma 112% | M14 melanoma 113%
